Results published in PubChem BioAssay (NCI).
The panel holds about 79,000 compounds, 15% with a hit somewhere; the sample as a whole holds those more often. Values without a mark were called inactive. Calls of active or inactive are those of the source. No stated cut-off is given here; in the data, active means growth inhibition above about 70%; inactive means the rest.

Experiment: NCI Yeast Anticancer Drug Screen. Data for the sgs1 strain (AID 173);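 further: 0% = growth of vehicle-only control cultures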
Settings: S. cerevisiae sgs1 mutant, hits give high values
Experimental: Growth inhibition of yeast strains with defined genetic alterations is measured as a screen for potential anti-cancer activity. Selected strains with alterations in DNA damage repair or cell cycle control were exposed to compounds and growth inhibition was measured relative to vehicle treated controls. The strain used in this assay is sgs1

Row | Structure (SMILES) | growth inhibition (at 1.2 µM) | growth inhibition (at 3.7 µM) | growth inhibition (at 11.0 µM) | growth inhibition (at 33.0 µM) | growth inhibition (at 100.0 µM)
1 | Nc1ccc2c(c1)C(=O)c1c(F)cccc1-2 | -2% | 0% | 0% | 10% | 92% (active)
2 | CC(C)OP(=O)(OC(C)C)C(=NCCO)NNc1ccc([N+](=O)[O-])cc1 | 24% | 39% | 71% (active) | 95% (active) | 95% (active)
3 | Cc1cc(OCc2nc(N)nc(N)c2-c2ccc(Cl)c(Cl)c2)ccc1[N+](=O)[O-] | -1% | -3% | -2% | -1% | 0%
4 | CN(C)CC(CN(C)C)C(=O)/C=C/c1ccc(Cl)cc1Cl | -2% | -2% | 5% | 98% (active) | 98% (active)
5 | CO[C@@]1([C@@H](Cl)c2ccccc2)C(=O)N(C)/C(=C\c2ccccc2)C(=O)N1C | -2% | -3% | -1% | 35% | 82% (active)
6 | CC1(c2ccccc2)O[C@@H]2C[C@H]3[C@@H]4CCC5=CC(=O)C=C[C@]5(C)[C@@]4(F)[C@@H](O)C[C@]3(C)[C@]2(C(=O)CO)O1 (stereo not given in full) | 0% | 3% | 10% | 62% | 97% (active)
7 | O=[N+]([O-])c1cn[n+]([O-])c2ccccc12 | 40% | 71% (active) | 84% (active) | 98% (active) | 98% (active)
8 | Cc1ccc(C)c(C(=N)c2ccccc2Cc2ccccc2)c1 | 8% | 60% | 86% (active) | 95% (active) | 97% (active)
